Inconclusive results are not listed. A call without a number means that no potency is given here. A number with no mark means an inactive call. Activity calls are given as the source filed them. Unless noted, the call rests on the fitted dose curve; in most records, active means well fitted cell-killing curve with a large enough effect in the repeat runs; inconclusive means weak or mixed curves, or effect the other way; inactive means flat fitted curve, though single readings scatter.
system: not listed separately; experiment: qHTS assay to identify small molecule antagonists of the sonic hedgehog signaling (Shh) pathway (AID 1259369; calls by dose curve; further: nearly all actives have a fitted effect of over 45% in size); conditions: NIH/3T3 Gli1-Luc reporter, Shh antagonist, luminescence 24 h; series mostly up to 92.4 µM
Outline: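 NIH/3T3 stable Gli1-Luc clone, 2,000 cells/well, 4hr settle; cpd + conditioned medium 24hr; Luc reagent 30min RT; luminescence.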

Row | Compound | Potency | activity change, negative = inhibition
1 | CCCCCCCCCCCCCCCC(=O)NCCO | inactive | –
2 | C=COCCOCCOC=C | inactive | –
3 | Nc1nc(=O)n([C@@H]2O[C@H](CO)[C@@H](O)[C@@H]2F)cc1I | inactive | –
4 | COc1ccc(N=Nc2cc(C)c(N=Nc3ccc(S(=O)(=O)O)cc3)cc2OC)cc1 | inactive | –
5 | NS(=O)(=O)c1ccc(Cl)c(S(N)(=O)=O)c1 | inactive | –
6 | C1=C\CC/C=C\CC/1 | inactive | –
7 | CCCCCC1CCCC(=O)O1 (stereo not given) | inactive | –
8 | C=C(C)C(=O)OC1CC(C)CC(C)(C)C1 (stereo not given) | inactive | –
9 | CCN(CC)C(=O)C1CN2CCc3cc(OC)c(OC)cc3C2CC1OC(C)=O (stereo not given) | inactive | –
10 | O=C(Oc1ccccc1C(=O)O)c1ccccc1O | inactive | –
11 | NC(=O)NNC(N)=O | inactive | –
12 | C=CCCCCCCCCCCC | – | -3.37% [at 8.39 µM]
13 | CCCCC(C)C(=O)O (stereo not given) | inactive | –
14 | CCCCCCCCCCCCCCCCCCN(C)C | inactive | –
15 | COc1cc2c3cc1Oc1cc(ccc1O)C[C@@H]1c4c(cc(OC)c(O)c4Oc4ccc(cc4)C[C@@H]3N(C)CC2)CC[N+]1(C)C | inactive | –
16 | O=C(/C=C/c1ccccc1)NCCO | inactive | –
17 | CCC(C)(CCC(C)C)C(=O)[O-].CCC(C)(CCC(C)C)C(=O)[O-].[Zn+2] (stereo not given) | inactive | –
18 | CCc1nccnc1C | inactive | –
19 | C=CCOc1c(Br)cc(C(C)(C)c2cc(Br)c(OCC=C)c(Br)c2)cc1Br | inactive | –
20 | CN(C)CCCNCCC#N | inactive | –
21 | FC(F)(F)/C(=N\OCC1OCCO1)c1ccc(Cl)cc1 | inactive | –
22 | FC(F)(F)c1ccc(Cl)cc1Cl | inactive | –
23 | Cc1ccccc1OCC1CO1 (stereo not given) | inactive | –
24 | C[C@H](CCC(=O)O)[C@H]1CC[C@H]2[C@@H]3[C@H](O)C[C@@H]4C[C@H](O)CC[C@]4(C)[C@H]3C[C@H](O)[C@]12C | inactive | –
25 | CCCCCCCC[Si](OCC)(OCC)OCC | inactive | –
26 | CC(C)COC(=O)CC(C(=O)OCC(C)C)S(=O)(=O)O (stereo not given) | inactive | –
27 | CO[Si](CCCCl)(OC)OC | inactive | –

target: Estrogen receptor beta (Homo sapiens) (UniProt Q92731); experiment: qHTS assay to identify small molecule agonists of the estrogen receptor beta (ER-beta) signaling pathway (AID 1259377; active means well fitted activation curve with a large enough effect in the signal ratio in the repeat runs, not every such curve was filed as active; the % refers to the signal ratio; further: potency means the concentration at half of the fitted maximal effect); conditions: ER-beta-UAS-bla HEK293T, beta-lactamase FRET ratio, 16 h; series mostly up to 92.4 µM
Outline: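 Read-out: beta-lactamase FRET fluorescence. Cell line: ER-beta-UAS-bla HEK293T in 2% charcoal-stripped FBS. Exposure: 16 hr at 37C. Substrate step: 2 h at room temperature.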

Chain of Estrogen receptor beta (Homo sapiens) (Q92731 whole entry, looked up): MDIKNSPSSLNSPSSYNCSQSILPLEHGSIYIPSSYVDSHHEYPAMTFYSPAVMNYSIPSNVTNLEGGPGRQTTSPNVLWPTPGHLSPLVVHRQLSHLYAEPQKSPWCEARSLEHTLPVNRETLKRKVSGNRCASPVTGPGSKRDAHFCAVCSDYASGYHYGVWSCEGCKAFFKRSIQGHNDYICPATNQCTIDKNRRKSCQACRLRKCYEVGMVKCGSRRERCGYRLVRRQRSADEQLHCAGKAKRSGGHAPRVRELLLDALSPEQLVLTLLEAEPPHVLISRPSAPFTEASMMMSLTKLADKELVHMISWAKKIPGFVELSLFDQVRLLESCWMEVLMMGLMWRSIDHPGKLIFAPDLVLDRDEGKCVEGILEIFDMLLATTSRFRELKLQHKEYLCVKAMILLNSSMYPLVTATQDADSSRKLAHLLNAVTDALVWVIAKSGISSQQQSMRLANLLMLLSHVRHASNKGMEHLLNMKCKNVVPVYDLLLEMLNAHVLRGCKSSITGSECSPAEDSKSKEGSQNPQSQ

Row | Compound | Potency
28 | C=COCCOCCOC=C | inactive
29 | CCOC(=O)C(=O)c1csc(NC=O)n1 | inactive
30 | CCC(CO)CO | inactive
31 | Nc1nc(=O)n([C@@H]2O[C@H](CO)[C@@H](O)[C@@H]2F)cc1I | inactive
32 | COc1ccc(N=Nc2cc(C)c(N=Nc3ccc(S(=O)(=O)O)cc3)cc2OC)cc1 | inactive
33 | NS(=O)(=O)c1ccc(Cl)c(S(N)(=O)=O)c1 | inactive
34 | CCCCCC1CCCC(=O)O1 (stereo not given) | inactive
35 | C=C(C)C(=O)OC1CC(C)CC(C)(C)C1 (stereo not given) | inactive
36 | C=C[C@@H](C)CCC=C(C)C | inactive
37 | NC(=O)NNC(N)=O | inactive
38 | CCCCCCCCCCCCCCCCCCN(C)C | inactive
39 | COc1cc2c3cc1Oc1cc(ccc1O)C[C@@H]1c4c(cc(OC)c(O)c4Oc4ccc(cc4)C[C@@H]3N(C)CC2)CC[N+]1(C)C | 26.6 µM (active)
40 | O=C(/C=C/c1ccccc1)NCCO | inactive
41 | CCc1nccnc1C | inactive
42 | C=CCOc1c(Br)cc(C(C)(C)c2cc(Br)c(OCC=C)c(Br)c2)cc1Br | inactive
43 | SCCSCCS | inactive
44 | CN(C)CCCNCCC#N | inactive
45 | FC(F)(F)/C(=N\OCC1OCCO1)c1ccc(Cl)cc1 | inactive
46 | Cc1ccccc1OCC1CO1 (stereo not given) | inactive
47 | CCCCCCCC[Si](OCC)(OCC)OCC | inactive
48 | CC(C)COC(=O)CC(C(=O)OCC(C)C)S(=O)(=O)O (stereo not given) | inactive
49 | CO[Si](CCCCl)(OC)OC | inactive

target: Estrogen receptor beta (Homo sapiens) (UniProt Q92731); experiment: qHTS assay to identify small molecule antagonists of the estrogen receptor beta (ER-beta) signaling pathway (AID 1259378; active means well fitted inhibition curve with a large enough effect in the signal ratio in the repeat runs, not every such curve was filed as active; the % refers to the signal ratio); conditions: ER-beta-UAS-bla HEK293T, beta-lactamase FRET ratio, 16 h; series mostly up to 92.4 µM
Outline: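 Antagonist mode: compounds added to beta-lactamase reporter HEK293T ER-beta-UAS cells stimulated with E2 (1nM final), 16 hr at 37C. LiveBLAzer B/G FRET substrate, 2 hours room temperature, fluorescence read-out.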

Row | Compound | outcome
50 | C=COCCOCCOC=C | inactive
51 | CCOC(=O)C(=O)c1csc(NC=O)n1 | inactive
52 | CCC(CO)CO | inactive
53 | NS(=O)(=O)c1ccc(Cl)c(S(N)(=O)=O)c1 | inactive
54 | CCCCCC1CCCC(=O)O1 (stereo not given) | inactive
55 | C=C(C)C(=O)OC1CC(C)CC(C)(C)C1 (stereo not given) | inactive
56 | NC(=O)NNC(N)=O | inactive
57 | CCCCC(C)C(=O)O (stereo not given) | inactive
58 | CCCCCCCCCCCCCCCCCCN(C)C | inactive
59 | O=C(/C=C/c1ccccc1)NCCO | inactive
60 | CCc1nccnc1C | inactive
61 | C=CCOc1c(Br)cc(C(C)(C)c2cc(Br)c(OCC=C)c(Br)c2)cc1Br | inactive
62 | SCCSCCS | inactive
63 | CN(C)CCCNCCC#N | inactive
64 | FC(F)(F)/C(=N\OCC1OCCO1)c1ccc(Cl)cc1 | inactive
65 | Cc1ccccc1OCC1CO1 (stereo not given) | inactive
66 | CC(C)COC(=O)CC(C(=O)OCC(C)C)S(=O)(=O)O (stereo not given) | inactive
67 | CO[Si](CCCCl)(OC)OC | inactive

system: not listed separately; experiment: qHTS assay to identify small molecule agonists of the androgen receptor (AR) signaling pathway in the presence of an antagonist - cell viability counter screen (AID 1259379); conditions: MDA-kb2 viability, CellTiter-Fluor, 16 h; series mostly up to 92.4 µM; further: nearly all actives have a fitted effect of over 25% in size; further: potency means the concentration at half of the fitted maximal effect;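 on activity change, negative = cytotoxicity: MDA-kb2 human breast cancer cells carrying an MMTV luciferase reporter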
Outline: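 MDA-kb2 viability measured by CellTiter-Fluor fluorescence in the same wells as the luciferase signal; nilutamide 3.0uM final; 15-point compound titration; 16 hr at 37C.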

Row | Compound | Potency | activity change, negative = cytotoxicity
68 | CCCCCCCCCCCCCCCC(=O)NCCO | inactive | –
69 | C=COCCOCCOC=C | inactive | –
70 | C=C(C)[C@@H]1CC[C@@H](C)C[C@@H]1O | inactive | –
71 | O=C(O)CCNC(=O)c1ccccc1 | inactive | –
72 | CCOC(=O)C(=O)c1csc(NC=O)n1 | inactive | –
73 | CCC(CO)CO | inactive | –
74 | Nc1nc(=O)n([C@@H]2O[C@H](CO)[C@@H](O)[C@@H]2F)cc1I | inactive | –
75 | COc1ccc(N=Nc2cc(C)c(N=Nc3ccc(S(=O)(=O)O)cc3)cc2OC)cc1 | 48.6 µM (active) | –
76 | OC(CCN1CCCCC1)(c1ccccc1)c1ccccc1 | inactive | –
77 | Cc1nc(C)nc(N2C[C@@H](C)N(c3ccnc([C@@H](C)O)n3)[C@@H](C)C2)n1 | inactive | –
78 | COc1ccc(NS(=O)(=O)c2ccc(N)cc2)nn1 | inactive | –
79 | O=C(CN1CCN(Cc2ccc3c(c2)OCO3)CC1)N1c2ccccc2Sc2ccccc21 | inactive | –
80 | NS(=O)(=O)c1ccc(Cl)c(S(N)(=O)=O)c1 | inactive | –
81 | C1=C\CC/C=C\CC/1 | inactive | –
82 | CCCCCC1CCCC(=O)O1 (stereo not given) | inactive | –
83 | C=C(C)C(=O)OC1CC(C)CC(C)(C)C1 (stereo not given) | inactive | –
84 | C=C[C@@H](C)CCC=C(C)C | inactive | –
85 | CCN(CC)C(=O)C1CN2CCc3cc(OC)c(OC)cc3C2CC1OC(C)=O (stereo not given) | inactive | –
86 | O=C(Oc1ccccc1C(=O)O)c1ccccc1O | inactive | –

Row | Compound | Potency | activity change, negative = cytotoxicity
87 | NC(=O)NNC(N)=O | inactive | –
88 | C=CCCCCCCCCCCC | – | 0.376% [at 8.39 µM]
89 | CCCCC(C)C(=O)O (stereo not given) | inactive | –
90 | CCCCCCCCCCCCCCCCCCN(C)C | inactive | –
91 | COc1cc2c3cc1Oc1cc(ccc1O)C[C@@H]1c4c(cc(OC)c(O)c4Oc4ccc(cc4)C[C@@H]3N(C)CC2)CC[N+]1(C)C | inactive | –
92 | O=C(/C=C/c1ccccc1)NCCO | inactive | –
93 | CCC(C)(CCC(C)C)C(=O)[O-].CCC(C)(CCC(C)C)C(=O)[O-].[Zn+2] (stereo not given) | inactive | –
94 | CCc1nccnc1C | inactive | –
95 | C=CCOc1c(Br)cc(C(C)(C)c2cc(Br)c(OCC=C)c(Br)c2)cc1Br | inactive | –
96 | SCCSCCS | inactive | –
97 | CN(C)CCCNCCC#N | inactive | –
98 | FC(F)(F)/C(=N\OCC1OCCO1)c1ccc(Cl)cc1 | inactive | –
99 | FC(F)(F)c1ccc(Cl)cc1Cl | inactive | –
100 | Cc1ccccc1OCC1CO1 (stereo not given) | inactive | –
101 | C[C@H](CCC(=O)O)[C@H]1CC[C@H]2[C@@H]3[C@H](O)C[C@@H]4C[C@H](O)CC[C@]4(C)[C@H]3C[C@H](O)[C@]12C | inactive | –
102 | CCCCCCCC[Si](OCC)(OCC)OCC | inactive | –
103 | CC(C)COC(=O)CC(C(=O)OCC(C)C)S(=O)(=O)O (stereo not given) | inactive | –
104 | Cc1ncc([N+](=O)[O-])n1CC(O)CCl (stereo not given) | inactive | –
105 | CO[Si](CCCCl)(OC)OC | inactive | –
